Screening results deposited in PubChem BioAssay by National Center for Advancing Translational Sciences (NCATS).
Only some compounds are listed: those with a hit (about 21% of all), similar ones and a draw of the others.
Cycloheximide cs – Cycloheximide Counterscreen for Small Molecule Inhibitors of Shiga Toxin; cell reporter, cycloheximide protein synthesis inhibition counterscreen; max response, %; 300,000 compounds, 12% hits; AID 2314, 2010; in the data active means max response mostly above about 13%, no sharp cut-off; inactive means mostly below about 14%; further: read at 38.3 µM for the half of the compounds with a filed dose; 0% is about no effect
Pf growth 96h – Primary qHTS for delayed death inhibitors of the malarial parasite plastid, 96 hour incubation; Potency, µM (titrated, usually from 28.7 µM), for inactives: top-dose activity change, negative = inhibition, most hits filed as inhibitors; P. falciparum luciferase reporter growth, 96 h; 320,000 compounds, 6.9% hits; AID 504834, 2011; further: potency means the concentration at half of the fitted maximal effect; on the % scale 0 is the no-effect control and ±100 the full control effect
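Cell-based qHTS: luciferase-tagged P. falciparum in erythrocytes (2% hematocrit, 0.05% parasitemia final) incubated with compounds for 96 hours, 37 C, 5% CO2; luciferase detection reagent then added and luminescence measured.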
Shiga toxin inh – A qHTS for Small Molecule Inhibitors of Shiga Toxin. inhibition, % at 38.7 µM. Vero cells, Shiga toxin protein synthesis inhibition reporter. 290,000 compounds, 9.2% hits. AID 2315, 2010; in the data active means inhibition mostly above about 28%, no sharp cut-off; inactive means mostly below about 43%; further: 0% is about no effect
SARS PLP yeast – qHTS of Yeast-based Assay for SARS-CoV PLP; 330,000 compounds, 0.19% hits; S. cerevisiae expressing SARS-CoV PLpro, growth rescue; Potency, µM (series often up to 32.9 µM), for the others: at the highest dose activity, positive = growth rescue, actives largely listed as activators; calls by dose curve; further: potency means the concentration at half of the fitted maximal effect; 0% is about no effect; nearly all actives have a fitted effect of over 55% in size
Pf growth 48h – Primary qHTS for delayed death inhibitors of the malarial parasite plastid, 48 hour incubation; P. falciparum luciferase growth in erythrocytes, 48 h; 310,000 compounds, 5.9% hits; Potency, µM (top dose mostly 28.7 µM), inactives show top-dose activity change, negative = inhibition, usual class: inhibitors; AID 504832, 2011; further: potency means the concentration at half of the fitted maximal effect; on the % scale 0 is the no-effect control and ±100 the full control effect
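Cell-based growth assay: transgenic P. falciparum expressing firefly luciferase, cultured in red cells within RPMI 1640 containing 0.5% w/v Albumax, 24 mM bicarbonate and gentamycin. A drop in luciferase activity indicates inhibition.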
NS1 function inh – qHTS Assay for Inhibitors of Influenza NS1 Protein Function | Potency, µM (titrated, usually from 46.1 µM), inactives show at the highest dose activity, positive = more growth | 270,000 compounds, 0.4% hits | AID 2326, 2010; calls by dose curve; further: potency means the concentration at half of the fitted maximal effect; actives are rising curves; nearly all actives have a fitted effect of over 50% in size
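Read-out: OD600 growth recovery of NS1-expressing budding yeast. Cells grown overnight at 30C in -URA glucose medium, washed, resuspended and diluted 1:100 in 2% galactose assay medium, pH 6.0. Same strain lacking NS1 served as positive control.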
* marks the source's active call; other numbers are inactive results; i = inactive; ? = inconclusive; . = not tested or not shown; [ ] = remark or other dose. Unless noted, the call rests on the fitted dose curve; in most records, active means well fitted inhibition curve with a large enough effect; inconclusive means small, poorly fitted or top-dose-only effect, or another doubt; inactive means no such curve, though single readings can be large or run the other way.

SMILES	Cycloheximide cs	Pf growth 96h	Shiga toxin inh	SARS PLP yeast	Pf growth 48h	NS1 function inh
O=C(Nc1nc(-c2ccccc2)cs1)c1ccccc1F	41*	13µM*	62*	-9%	52%	4%
Cc1ccc(N(Cc2ccccc2)C(=O)c2cccc(S(=O)(=O)N3CC(C)OC(C)C3)c2)cc1 (configuration not stated)	.	?	.	4%	10µM*	.
COC(=O)CNC(=O)CSc1nnc(C)c(=O)[nH]1	4	288%	2	9%	-8%	13%
COC(=O)C(NC(=O)CCc1c(C)nc2c(c(C)nn2-c2ccccc2)c1C)C(C)C (configuration not stated)	-3	1%	-10	-2%	6.6µM*	-8%
CCn1cc(CN2CCCC(C(=O)Nc3ccc(-c4cscn4)cc3)C2)c(C)n1 (configuration not stated)	7	?	6	-1%	-29%	2%
COc1cc(/C=N/Nc2ncnc3sc4c(c23)CCC4)ccc1O	8	?	12	-10%	?	9%
COc1cc(C(CCN2CCOCC2)c2c(OC)cc(OC)c3c(-c4ccccc4)cc(=O)oc23)cc(OC)c1OC (configuration not stated)	-3	.	i	3%	.	.
Cc1ccc(-n2c(Cl)c(Cl)nc(Cl)c2=O)cc1	-6	?	-3	-89%	-25%	-61%
COCC(=O)N(CCc1ccccc1)Cc1cc2cc(C)ccc2nc1Cl	9	0%	.	-9%	-39%	-20%
COc1cccc(/C=N/NC(=O)N/N=C/c2cccc(OC)c2O)c1O	25*	?	.	7%	?	6%
Cc1cccc(-c2noc(-c3ccoc3C)n2)c1	35*	82%	100*	3%	168%	-4%
COc1cc2cnc(-c3ccccc3)cc2cc1OC	.	.	.	-3%	.	.
CCOC(=O)CCSc1nnc(-c2cccnc2)n1-c1ccccc1OC	-5	4%	-4	2%	-2%	2%
CCN(CC)CCCn1c(C)cc2c(c1=O)C(c1ccccc1)C(C#N)=C(N)O2 (configuration not stated)	6	?	21	-4%	?	-3%
CN(C)Cc1c(O)ccc2ccccc12	1	-3%	18	-1%	?	-2%
CCOc1ccc(C2C(C#N)=C(N)Oc3cc(C)n(CCN(C)C)c(=O)c32)cc1OCC (configuration not stated)	-2	12µM*	-11	1%	5%	4%
COc1ccc(C(=O)NC(=S)N(C)C2CCCCC2)cc1Br	-1	3.7µM*	-8	.	?	-21%
O=C(Nc1nc(-c2ccccc2Cl)cs1)c1cccnc1	2	.	56	1%	?	6%
COc1cccc(C2SCC(=O)N2c2ccc(Br)cc2)c1OC (configuration not stated)	-3	0%	-3	17%	-19%	-6%
Oc1ccc(C2=NN(c3ccccc3)C(c3ccc(F)cc3)C2)cc1 (configuration not stated)	9	?	29	-12%	9.3µM*	-60%
Cc1nn(-c2ccccc2)c2c1C1(C(=O)N3c4c(cccc41)C(C)CC3(C)C)C(C#N)=C(N)O2 (configuration not stated)	1	.	11	-47%	?	6%
Cc1ccccc1Nc1nc(N)c2ccccc2n1	21*	?	52*	-3%	-90%	-5%
COc1ccc(-c2csc3ncnc(N4CCN(S(=O)(=O)c5cccc(Br)c5)CC4)c23)cc1	.	?	.	4%	?	.
COc1ccc2nc(NC(=S)NC(=O)c3ccco3)sc2c1	34*	-29%	127*	-2%	232%	.
CCCCC(=O)Nc1cc(C(=O)NCCc2ccccc2)ccc1Cl	18*	86%	17	-2%	88%	-9%
SMILES	Cycloheximide cs	Pf growth 96h	Shiga toxin inh	SARS PLP yeast	Pf growth 48h	NS1 function inh
N=C1c2ccccc2CN1c1cccc([N+](=O)[O-])c1	1	19%	1	-1%	7%	0%
C(=N\N1CCN(Cc2ccccc2)CC1)/c1cccnc1	10	6.6µM*	28	-1%	33%	29%
COc1ccc(CNC(=O)CN(C2CCCCC2)S(C)(=O)=O)cc1	-1	0%	-3	-17%	15%	7%
NC(=S)c1c(Cl)cc(C(F)(F)F)cc1Cl	-3	37%	-16	0%	17%	1%
Cc1ccc(S(=O)(=O)n2cnc(C)c2)cc1	-2	?	-4	1%	4%	12%
CCc1ccc2[nH]c3nc(N/N=C/c4ccc(O)cc4O)nnc3c2c1	-2	10%	.	?	8.3µM*	8%
O=C(O)c1ccc(N2Cc3ccccc3C2)cc1O	29*	70%	56*	3%	.	?
CCCCn1c(N)c(NCC)c(=O)[nH]c1=O	-4	12%	-4	-4%	11%	-26%
Cc1ccccc1N=C1NC(=O)CS1	-10	20%	-6	-2%	9%	2%
CN(C)c1ccc(NC2=C(Cl)C(=O)c3ccccc3C2=O)cc1	51*	18%	69*	0%	134%	15%
Nc1ccc(N=Nc2ccccc2)c2ccccc12	22*	64%	22	-2%	3%	?
CCC(C)C(=O)Nc1nnc(CCc2ccccc2)s1 (configuration not stated)	19*	63%	27	1%	38%	-29%
c1ccc(SCc2nc3ccccc3[nH]2)cc1	41*	205%	163*	5%	117%	-34%
Nc1nonc1C(=O)N/N=C/c1cc2c(cc1Br)OCO2	9	46%	-22	-4%	23%	1%
CN(C)CCCn1cnc2c(c1=N)C(c1ccccc1)c1ccc3ccccc3c1O2 (configuration not stated)	-8	2.1µM*	-15	-1%	1.5µM*	1%
O=C(O)c1ccc(Nc2nc(-c3cccnc3)cs2)cc1	2	33%	15	2%	137%	1%
